Our source for the inhibition values is PubChem BioAssay AID504329 (Southern Research Specialized Biocontainment Screening …, 2011).

The whole screen tested about 340,000 compounds, of which about 1,000 (0.29%) were called active. No stated cut-off is given here; in the data, inconclusive means inhibition above about 27% without an active follow-up result; inactive means below that. Not all results are given here. Potency and affinity values are given separately.

One may read the inhibition as the drop in the measured response relative to a control, in per cent.

The experiment in a line: NS1A inhibition, H1N1 influenza, cell based functional assay (AID 504329). The following applies: percent inhibition, at 12.5 µM, stronger effect = higher value.
In the case of `CCOC(=O)CC(NC(=O)c1cc2cccc(OC)c2oc1=O)c1ccc(OC)cc1` (configuration not stated), the inhibition was -20.4% (inactive).

Turning to `COc1ccc(-n2c(=O)c3ccccc3n(CC(=O)NC3CCCCC3)c2=O)cc1OC`, the inhibition was 10.9% (inactive). Take `O=S(=O)(c1ccc(Cl)cc1)N1CCCC1c1cccnc1` (configuration not stated): the inhibition was -6.92% (inactive). In the case of `COc1ccc(CNC(=O)C(OC(=O)c2ccco2)c2ccccc2F)cc1` (configuration not stated) it was 4.89% (inactive). On to `COc1cc(C(=O)NCc2nnc(SCC(=O)N3CCCCCC3)o2)cc(OC)c1OC`, for which the inhibition is 0.67% (inactive). As for `CC[C@@]1(C(=O)OC)N[C@H](CN(C)S(=O)(=O)c2ccc(C(C)(C)C)cc2)[C@@H]2C(=O)N(Cc3ccccc3)C(=O)[C@@H]21`, the inhibition is -9.1% (inactive). In the case of `Cc1ccc(Nc2nc(N)nc(-c3oc4ccccc4c3C)n2)cc1` it was -6.47% (inactive); in that of `Cc1cc(/C=N/NC(=O)C(=O)NCc2ccccn2)c(C)n1-c1ccccc1`, -2.44% (inactive); in that of `O=C(Nc1ccccn1)C(=O)Nc1ccccn1`, -1.25% (inactive).

In the case of `COc1cc(/C=N/NC(=O)C(=O)Nc2ccccn2)ccc1O`, the inhibition was -6.98% (inactive). In the case of `O=C(NCc1ccccn1)C(=O)N/N=C/c1ccc2c(c1)OCO2`, the inhibition was -4.91% (inactive). In the case of `COc1ccc(-c2c(C)nc3c(-c4ccc(F)cc4)cnn3c2N)cc1` it was -14.5% (inactive); in that of `COc1cc(C(=O)NC2=NCCS2)ccc1OCc1c(C)noc1C`, -1.34% (inactive); in that of `O=C(CNC(=O)c1cccc(N2C(=O)c3ccccc3C2=O)c1)Nc1ccc(F)c(F)c1`, -11.5% (inactive). As for `COc1cccc(C(=O)Oc2c(CN3CCOCC3)cc(Cl)c3cccnc23)c1`, the inhibition was 4.96% (inactive). In the case of `Cc1c(O)c(CN2CCCC2)cc2c1oc(=O)c1ccccc12` it was -0.95% (inactive); in that of `COc1cc(Br)cc(CN2CCN(c3ncccn3)CC2)c1O`, -10.6% (inactive); in that of `COc1cc(Br)cc(CN2CCN(C)CC2)c1O`, 2.34% (inactive). In the case of `Cc1ccc2c(c1)N(CCC(=O)NC1CC1)C(=O)C(C)O2` (configuration not stated) it was -4.26% (inactive); in that of `COC(=O)c1cc(NC(=S)Nc2cc(Cl)cc(Cl)c2)cc(C(=O)OC)c1`, -5.67% (inactive). In the case of `CN(Cc1ccc(F)cc1)C(=O)c1ccc(NC(=O)CC2SC(N3CCCC3)=NC2=O)cc1` (configuration not stated) it was 9.52% (inactive). Take `Cc1ccc(OCc2nnc(SCC(=O)Nc3ncc(C)s3)o2)cc1`: the inhibition is -2.25% (inactive). Take `CCCC(=O)Nc1ccc(NC(=O)c2cccs2)cn1`: the inhibition was 20.7% (inactive). In the case of `CN(C)c1ccc(CN(C)C2CCCCC2)cc1` it was -7.34% (inactive); in that of `CN(C)c1ccc(CCc2ccc(N)cc2)cc1`, 14.3% (inactive); in that of `NC(N)=N/N=C/c1ccc(N(c2ccccc2)c2ccccc2)cc1`, -36.1% (inactive).

`CCN(Cc1ccccc1)c1ccccc1`: the inhibition was -3.09% (inactive).
